GDH-TPI inh – counter-screen for M. tuberculosis FBA inhibitors: GDH-TPI coupled enzymes; inhibition, % at 4.8 µM; 360,000 compounds, 1.2% hits; GDH-TPI coupled enzyme counterscreen, NADH absorbance; AID 588335; in the data active = inhibition above about 30%
Rv3671c inh – inhibits the M. tuberculosis serine protease Rv3671c. P9WHR9. inhibition, % at 5.96 µM. 320,000 compounds, 0.048% hits; in the data active = inhibition above about 38%;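 note: extracellular domain of Rv3671c used as enzyme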
UGM FP inh – blocks M. tuberculosis UGM enzyme | P9WIQ1 | purified UGM, fluorescence polarization probe displacement | inhibition, % at 10 µM | 320,000 compounds, 0.06% hits | AID 504406; in the data active = inhibition above about 10%, passing the limit was not always enough
Target sequence (P9WIQ1 whole entry, looked up): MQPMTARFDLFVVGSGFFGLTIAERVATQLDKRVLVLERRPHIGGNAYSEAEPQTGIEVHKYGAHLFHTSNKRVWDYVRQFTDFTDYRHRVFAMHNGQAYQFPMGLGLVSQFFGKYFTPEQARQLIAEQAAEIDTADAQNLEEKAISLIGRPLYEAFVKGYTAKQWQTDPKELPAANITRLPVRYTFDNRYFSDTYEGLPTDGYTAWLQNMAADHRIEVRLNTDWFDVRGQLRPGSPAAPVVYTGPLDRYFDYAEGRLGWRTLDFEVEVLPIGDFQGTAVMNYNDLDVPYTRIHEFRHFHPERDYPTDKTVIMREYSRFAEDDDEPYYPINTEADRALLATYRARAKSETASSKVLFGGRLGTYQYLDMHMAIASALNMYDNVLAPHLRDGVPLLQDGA
Vc quorum ag – induces V. cholerae light production without autoinducers. activation, % at 18.7 µM. 350,000 compounds, 0.16% hits. V. cholerae BH1578 lux reporter, luminescence, 6 h; in the data active = activation mostly above about 9.7%, no sharp cut-off
RecA intein inh – inhibitors of M. tuberculosis RecA intein splicing; cell-free RecA intein splicing, fluorescence; P9WHJ3; inhibition, % (no concentration beside the values); 290,000 compounds, 0.75% hits; AID 2221; in the data active = inhibition above about 30%
Mtb FBA inh – inhibits M. tuberculosis FBA enzyme; P9WQA3; purified M. tuberculosis FBA, fluorescence read-out; inhibition, % at 1 µM; 360,000 compounds, 2.3% hits; in the data active = inhibition above about 27%
A number is an active result; i = inactive; nt = not tested or not shown; + = active, no number. The list is not random: actives were taken first. Their share in the collection is about 4.1%.

SMILES | GDH-TPI inh | Rv3671c inh | UGM FP inh | Vc quorum ag | RecA intein inh | Mtb FBA inh
CCNS(=O)(=O)c1ccc2nc(NC(=O)c3cccnc3)sc2c1 | 70.3 | i | i | i | i | i
CN(C)c1ccc(C(=O)N2CCC2(C)C(=O)O)cc1 (centres undefined) | i | nt | nt | i | nt | i
O=S(=O)(NCc1ccccc1)[C@@H]1CC2C=CC1C2 (some centres undefined) | i | i | i | i | nt | i
CC(=O)/C(N=Nc1ccc(-n2ccc(C(F)(F)F)n2)cc1)=C(\C)O | 35 | i | i | i | i | i
O=C(CN1CCCC1)N1CCCc2c1c(=O)oc1ccc(OCc3ccccc3)cc21 | 34 | i | i | i | i | i
CS/C(=C\[N+](=O)[O-])Nc1ccc(OC(F)(F)F)cc1 | i | i | i | i | 57 | i
C=CCNC(=S)Nc1sc2c(c1C(=O)OCC)CC(C(C)C)OC2 (centres undefined) | 32 | i | nt | i | i | i
Cc1nc(N/N=C/c2cccnc2)cc(N2CCOCC2)n1 | 30.7 | nt | nt | i | nt | i
Oc1ccc(C=NC2CCCCC2)cc1 | 37.3 | i | i | i | i | i
O=C(COc1ccc2c3c(c(=O)oc2c1)CCC3)N1CCCC1 | i | i | i | i | i | i
CC1CCCCC1NC(=O)c1cc2c(=O)n3ccccc3nc2n1C (centres undefined) | i | i | i | i | i | 180
CCCc1cc(=O)oc2cc(OCC(=O)NCCCn3ccnc3)c(Cl)cc12 | i | i | i | i | i | i
CCOC(=O)Cc1csc(NC(=O)c2cc3c(s2)CCCC3)n1 | 30.9 | i | i | i | i | i
COC(=O)COc1ccc2c(=O)c(Oc3ccccc3)c(C)oc2c1 | i | i | i | i | i | i
COc1ccc(C2C3=C(CC(C)(C)CC3=O)Nc3n[nH]c(C)c32)cc1 (centres undefined) | i | i | i | i | i | i
COc1ccccc1C1CC(c2ccco2)=NN1c1ccccc1 (centres undefined) | i | i | i | i | i | 148.2
COC(=O)c1ccc(/C=N/NC(=O)c2cccc(F)c2)cc1 | i | i | i | i | i | i
CN1CCc2c(sc3nc(SCC(=O)N4CCCCC4)n(-c4ccccc4)c(=O)c23)C1 | 38.8 | i | i | i | i | i
C/C(=N\NC(=O)Cn1ccc(C(F)(F)F)n1)c1ccc(N2CCOCC2)cc1 | i | i | i | i | i | i
CCN(C(=O)c1cc2c(=O)n3ccccc3nc2n1C)C1CCCCC1 | i | i | i | i | i | +
Cc1noc(/C=C/N(C)C)c1S(=O)(=O)N1CCCC(C(=O)NCc2ccc(F)cc2)C1 (centres undefined) | nt | i | i | nt | i | nt
CCOc1cc(/C=N/NC(=O)c2cccnc2)ccc1O | 38.3 | i | i | i | i | i
O=C(N/N=C/c1ccc2c(c1)OCO2)c1cccc2ccccc12 | i | i | i | i | i | i
CC(C)=CC(=O)Nc1cccc(S(=O)(=O)NC2=NCCCCC2)c1 | i | i | i | i | nt | i
Cc1nn(-c2ccccc2)c2sc(-c3n[nH]c(=S)o3)cc12 | 42.2 | i | i | i | i | +
SMILES | GDH-TPI inh | Rv3671c inh | UGM FP inh | Vc quorum ag | RecA intein inh | Mtb FBA inh
CSc1nc(C)c(Cc2c(F)cccc2Cl)c(=O)[nH]1 | i | i | i | i | i | i
O=C(NC1CCN(Cc2ccc(F)cc2)CC1)c1ccccc1 | i | i | i | i | i | i
O=C(N/N=C/c1c(F)cccc1Cl)C1CC1 | i | i | i | i | i | i
Cc1cccc(-c2ccc(C=Nc3c(C)n(C)n(-c4ccccc4)c3=O)o2)c1 | 37 | i | i | i | i | i
Nc1c(Cl)ncnc1N/N=C/c1cccnc1 | 40.1 | i | i | i | i | i
Cc1ccc(S(=O)(=O)C(C#N)c2nc3ccccc3nc2N2CCCC2)cc1 (centres undefined) | i | i | i | i | i | 128
Cc1c(C)c2cc(Cl)c(O)c(CN3CCCC(C)C3)c2oc1=O (centres undefined) | i | i | i | i | i | +
O=C(C[n+]1cccc2ccccc21)c1ccc([N+](=O)[O-])cc1 | i | i | i | i | i | i
CC(C)c1ccc(C2c3[nH]c4ccccc4c3C[C@H]3C(=O)N(c4ccccc4C(=O)N4CCC[C@@H]4C(=O)O)C(=O)N23)cc1 (some centres undefined) | i | i | i | i | i | i
CC(NC(=O)c1ccccc1)C(=O)N/N=C/c1cccc([N+](=O)[O-])c1 (centres undefined) | i | i | i | i | i | i
CCCCn1c(=NC(C)=O)c(C#N)cc2c(=O)n3cccc(C)c3nc21 | i | i | i | i | i | 102
Cc1cc(C)c(NC(=O)C2CCCN(S(=O)(=O)c3c(C)noc3/C=C/N(C)C)C2)c(C)c1 (centres undefined) | 34.2 | i | i | i | i | i
CCCc1cc(=O)oc2cc(C)cc(OCC(=O)N[C@@H](CSCc3ccccc3)C(=O)O)c12 | i | i | i | i | i | 39.2
COc1ccc(/C=C(/C#N)C(=O)Nc2cccc(C)c2C)cc1C(=O)O | 37 | i | i | i | i | i
O=C(c1ccc2[nH]c(=O)c(=O)[nH]c2c1)N1CCc2ccccc21 | i | i | i | i | i | i
COc1ccc(Nc2nc(OC)nc(OC)n2)cc1 | i | i | i | i | i | i
CCOC(=O)Cn1cc(/C=N/NC(=O)CC#N)c2ccccc21 | i | i | i | i | 52 | i
Cc1cc(=O)oc2cc(O)cc(OCc3ccccc3)c12 | 31 | nt | nt | i | nt | +
Nc1nccnc1C(=O)OCC(=O)NNC(=O)c1ccccc1 | i | i | i | i | i | 160
CCCCCNc1nc2ccccc2nc1NS(=O)(=O)c1cccs1 | 31 | i | i | i | i | i
CCOCCCn1c(=NC(C)=O)c(C#N)cc2c(=O)n3cccc(C)c3nc21 | i | i | i | i | i | +
Cc1ccc(/C=N/NC(=O)c2cc3c(s2)CCCC3)o1 | 40 | i | i | i | nt | i
Cc1ccsc1C(=O)N/N=C/c1ccc2c(c1)OCO2 | 35.6 | i | i | i | i | i
Cc1cc(=O)[nH]c2c(C)c(N)ccc12 | i | i | i | i | i | +
CCOC(=O)c1[nH]c2ccc(OC)cc2c1NC(=O)c1cccc(OC)c1 | i | i | i | nt | i | i
Cc1ccccc1OCC(=O)OCC(=O)NCc1ccc2c(c1)OCO2 | i | i | i | i | nt | i
Cc1cc(C)n(CC(=O)NC2CCCc3c2cnn3-c2ccccc2F)n1 (centres undefined) | i | i | i | i | i | i
NS(=O)(=O)c1ccc(NNC(=O)c2ccc(Br)o2)c([N+](=O)[O-])c1 | 45 | i | i | i | nt | i

Screening results as filed in PubChem.
